Assay results published in PubChem BioAssay (NCI).
This is part of a sample that, as a whole, favours compounds with a hit. Of some 79,000 tested, about 15% had one in any assay. Values without a mark were called inactive. Active and inactive are the calls of the source. Rule as the data show it: active = growth inhibition above about 70%; inactive = the rest.

Tests used:
[1] = NCI Yeast Anticancer Drug Screen. Data for the rad50 strain (AID 155);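 also: 0% = growth of vehicle-only cultures of the same strain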; details: S. cerevisiae rad50 strain growth inhibition; at 50.0 µM; hits give high values
Method in brief: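 A DNA repair-deficient yeast mutant serves as the test organism; compound-induced growth inhibition is calculated against vehicle-treated cells.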

[2] = NCI Yeast Anticancer Drug Screen. Data for the mec2-1 strain (AID 157); details: S. cerevisiae mec2-1 strain, at 50.0 µM, hits give high values
Method in brief: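 Readout is yeast growth inhibition, normalised to vehicle-treated controls, in the mec2-1 strain exposed to compound.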

[3] = NCI Yeast Anticancer Drug Screen. Data for the sgs1 mgt1 strain (AID 161);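 also: 0% = growth of cultures given vehicle only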; details: S. cerevisiae sgs1 mgt1 strain, at 50.0 µM, hits give high values
Method in brief: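 Growth of a repair-deficient yeast mutant was monitored after compound treatment and expressed as inhibition relative to vehicle-treated cultures.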

[4] = NCI Yeast Anticancer Drug Screen. Data for the cln2 rad14 strain (AID 165);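 also: 0% = growth equal to vehicle treated cultures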; details: S. cerevisiae cln2 rad14 strain, at 50.0 µM, hits give high values
Method in brief: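 Relative to vehicle controls, growth inhibition of compound-treated cln2 rad14 yeast was recorded.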

[5] = NCI Yeast Anticancer Drug Screen. Data for the bub3 strain (AID 167); details: S. cerevisiae bub3 mutant strain, at 50.0 µM, hits give high values
Method in brief: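 Inhibition values come from growth of compound-treated mutant yeast normalised to vehicle-treated controls.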

[6] = NCI Yeast Anticancer Drug Screen. Data for the mlh1 rad18 strain (AID 175); details: S. cerevisiae mlh1 rad18 strain growth inhibition; at 50.0 µM; hits give high values
Method in brief: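 Test agents were incubated with a yeast strain of defined genotype (DNA damage repair defect). Inhibition of growth was derived by comparison with vehicle-exposed cultures.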

Row | SMILES | growth inhibition [1] [%] | growth inhibition [2] [%] | growth inhibition [3] [%] | growth inhibition [4] [%] | growth inhibition [5] [%] | growth inhibition [6]
1 | COC(=O)C1C2OC(C(Br)C2Br)C1C(=O)O (stereo unspecified) | -6.2 | 2.2 | 7.1 | 2.2 | 9.95 | 3.8%
2 | CC(=O)OC12c3ccccc3C(c3ccccc31)C1C(=O)N(c3ccccn3)C(=O)C12 (stereo unspecified) | -23.6 | -7.4 | 5.9 | 3.35 | 9.9 | 5.6%
3 | CC(C)CCC(C)(C)COC(=O)c1ccc([N+](=O)[O-])cc1 (tested in a mixture with another compound) | 36.5 | 15.1 | 43.4 | -2.25 | 2.15 | 29.3%
4 | c1ccc2cc(B(c3cccc4ccccc34)c3cccc4ccccc34)ccc2c1 | 14 | -8.75 | -8.4 | -25.6 | -2.25 | -23.9%
5 | COc1cc(Br)cc2nc(-c3cccs3)oc12 | -15.3 | -46.9 | -62.2 | -24.6 | -8.1 | -32.5%
6 | CC(C)(C)SCCCCO | -7.3 | 19.4 | -0.8 | 0.35 | -5.2 | -3.15%
7 | CS1(C)=NC(=O)c2cc([N+](=O)[O-])ccc2N=1 | 12.2 | 19.4 | 10.4 | -25.2 | 11.8 | 12.8%
8 | C[N+](C)(C)CCOC(=O)/C=C/c1cnc[nH]1 | 9.7 | 10.9 | 37.7 | 23.6 | 6.4 | 16.1%
9 | O=[N+]([O-])c1ccc2nc(NCCCO)c3ccccc3c2c1 | 8.2 | 11.3 | 3.85 | -0.9 | 12.1 | 12.1%
10 | Oc1cccc(O)c1 | 0.8 | -1 | -1.1 | -12.2 | 1.75 | 33.1%
11 | CCC[CH2][Ge]([CH2]CCC)([CH2]CCC)[n]1ccc2ccccc21 | 24 | 31.2 | 47 | 20.3 | 45.9 | 44.7%
12 | CC(C)OP(=O)(c1ccccc1)c1ccc2c(c1)OCCOCCOCCOCCO2 (stereo unspecified) | -3.05 | -2.2 | 0.75 | 7.05 | -2.1 | 24.7%
13 | CC1(O)C2C3C(I)C4C5C3C1C5C42 (stereo unspecified) | 22.6 | 9.05 | 10.1 | 6.7 | 10.3 | 17.4%
14 | COC(NC(N)=O)C(=O)O (stereo unspecified) | 6.9 | 12.3 | -1.25 | -0.9 | 11.9 | 13.7%
15 | CCOC(=O)CNc1ccccc1[N+](=O)[O-] | -2.05 | 5.8 | -5.4 | 12.3 | 13.1 | -3.75%
16 | CN(C)S(=O)(=O)C(CO)c1ccccc1 (stereo unspecified) | 5.75 | 12.9 | 6.8 | 3.15 | -5.4 | 10.5%
17 | Cc1sc2nc3n(c(=O)c2c1C)N=C(c1ccc(Cl)cc1)CS3 | 6.6 | -11.2 | -6.65 | 9.2 | -0.8 | -16.2%
18 | CCN(CC)CCCNc1ccc2ncn3c4ccc(O)cc4c(=O)c1c23 | -14.8 | -36.3 | -54 | 11.8 | -27.8 | -6.65%
19 | C#CCN(CCCC)CCCC | -14.2 | -21.1 | -5.55 | -33.4 | -39.9 | -10.3%
20 | CC(C)CCc1ccc(O)cc1 | 5 | -10.9 | -27.2 | -31.9 | 0.65 | -5.15%
21 | Cc1ccc(S(=O)CC(CF)OCn2cc(C)c(=O)[nH]c2=O)cc1 (stereo unspecified) | 1.6 | 6.65 | -42.6 | 10.2 | -16.1 | -53%

Row | SMILES | growth inhibition [1] [%] | growth inhibition [2] [%] | growth inhibition [3] [%] | growth inhibition [4] [%] | growth inhibition [5] [%] | growth inhibition [6]
22 | Nc1nc2c(C(=O)NCc3cccs3)nnn2c2cccc(Cl)c12 | -6.25 | -1.45 | -5.35 | 4.2 | -20.3 | 7.05%
23 | COC(=O)C1CCc2ccccc2C1=O (stereo unspecified) | -12.6 | -13.7 | 1.95 | 6.4 | 2.7 | 12.2%
24 | Nc1nc(NCCO)c(N=O)c(=O)[nH]1 | 5.1 | -4.1 | -2.3 | 13.4 | 10.1 | 13.4%
25 | CC1OC(=O)/C(=C\N(C)C)C1=O (stereo unspecified) | 1.25 | 9 | 13.2 | 42.5 | 7.75 | 8.6%
26 | C=C(C)C1CC=C(C)[C@](O)(C2(O)C[C@H](C(=C)C)CC=C2C)C1 (stereo partly specified) | -0.55 | 6.95 | 26.1 | 23.9 | 6.6 | 9.65%
27 | CCO/C=C(/C#N)C(=O)OCC | -6.8 | -11.9 | -20.3 | -27.6 | -14.3 | 0.85%
28 | O=C(O)COc1ccc(C(=O)/C(SS/C(C(=O)c2ccc(OCC(=O)O)c(Cl)c2Cl)=C2\C=C(c3ccc(F)cc3)SS2)=C2/C=C(c3ccc(F)cc3)SS2)c(Cl)c1Cl | -35 | -28.4 | -14.2 | 1.8 | -22.3 | 83.7% (active)
29 | CCOC(=O)CN=c1nc(SC)sc2c(C(=O)OCC)nc(Sc3ccccc3)n12 | 1.25 | -7.25 | 1.55 | 13.6 | -11.4 | 8.65%
30 | O=C1c2ccccc2OCC1/C=N/O (stereo unspecified) | 1.9 | -24.1 | -26.4 | 32.2 | -34.1 | -10.8%
31 | CC1(C)CC(=O)C(/C=N/C(=S)NC2CCCCC2)=C(O)C1 | -13.2 | -20.1 | -31.5 | 10.6 | -7.7 | -8%
32 | Cc1ccc(S(=O)(=O)NCCCN(CCCNS(=O)(=O)c2ccc(C)cc2)S(=O)(=O)c2ccc(C)cc2)cc1 | -8.25 | -10.8 | -5.1 | -70.5 | -19.4 | -12.2%
33 | Cc1cc(C)c(N(C)C(=O)CCC(=O)O)c(Br)c1 | 3.1 | -3.05 | -13.2 | 0.05 | 9 | -6.45%
34 | O=C(O)c1cccn1-c1ccccc1 | -4.05 | -24.6 | -1.55 | -21.1 | -10.2 | -15.6%
35 | O=C1CC2(CCCCC2)CC(=O)N1 | -6.25 | -5.05 | 8.3 | -34.6 | 6.9 | -2.35%
36 | Nc1ccc(N2CCN(c3ccc(N)cc3)CC2)cc1 | 12.2 | -9.95 | 16 | 10.2 | 12.3 | 15.8%
37 | Sc1ccc2ccccc2c1 | 12.4 | 9.15 | -23.3 | -38.4 | -17.1 | -30.4%
38 | CC(=O)OC1(C(=O)OCC2CCCO2)CCCC1 (stereo unspecified) | -9.6 | 5.4 | -3.5 | -9.8 | 25.8 | 6.9%
39 | COc1cc(C2c3cc4c(cc3OC(N3CCCC3)C2C)OCO4)cc(OC)c1OC (stereo unspecified) | 22.4 | -0.5 | -2.9 | 5.75 | 3.1 | 6.55%
40 | Cc1nc(C(N)=S)sc1C(=O)CC(=O)C(=O)Nc1c(C(C)C)cccc1C(C)C | -28.1 | -41.6 | -31.8 | -24.9 | -8.55 | -22.1%
41 | O/N=C(/c1ccccc1)C1CCCCC1 | 20.7 | -1.05 | 13 | -0.15 | -8.5 | 10.3%
